Source: PubChem
Pf growth 48h – Primary qHTS for delayed death inhibitors of the malarial parasite plastid, 48 hour incubation; P. falciparum luciferase growth in erythrocytes, 48 h; Potency, µM (titrated, usually from 28.7 µM), for the others: at the top dose activity change, negative = inhibition, most hits filed as inhibitors; hit rate 5.9% among 310,000; AID 504832, 2011; also: potency is read from the fitted curve at half-maximal effect; % is scaled to controls: 0 for no effect and ±100 for the full control effect
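First compound was added to culture medium, then infected red cells at 0.1% parasitemia and 2% hematocrit (final). After incubation at 37 C under 5% CO2, luciferase detection reagent was dispensed and light output recorded.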
Pf growth 96h – Primary qHTS for delayed death inhibitors of the malarial parasite plastid, 96 hour incubation. Potency, µM (series often up to 28.7 µM), for inactives: top-dose activity change, negative = inhibition, actives largely listed as inhibitors. P. falciparum luciferase reporter growth, 96 h. hit rate 6.9% among 320,000; also: potency is read from the fitted curve at half-maximal effect; % is scaled to controls: 0 for no effect and ±100 for the full control effect
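Infected RBCs, 2% Hct / 0.05% parasitemia final; luciferase-reporter P. falciparum; cpd 96 h, 37 C, 5% CO2; luciferase detection reagent; luminescence.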
SARS PLP yeast – qHTS of Yeast-based Assay for SARS-CoV PLP; S. cerevisiae expressing SARS-CoV PLpro, growth rescue; Potency, µM (top dose mostly 32.9 µM), inactives show top-dose activity, positive = growth rescue, most hits filed as activators; hit rate 0.19% among 330,000; calls by dose curve; also: potency is read from the fitted curve at half-maximal effect; 0% is about no effect; nearly all actives have a fitted effect of over 55% in size
HCMV inh – qHTS Assay for inhibitors of the human cytomegalovirus (HCMV); HFF cells, HCMV-luciferase reporter, 72 h; hits give low values; activity change, negative = inhibition, % at 57.5 µM; hit rate 4.5% among 410,000; AID 1259415, 2018; in the data active = activity change below about -60%; inconclusive = no clear call, values can overlap the other calls; inactive = above about -39%; also: % is scaled to controls: 0 for no effect and ±100 for the full control effect
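Inhibition of viral replication was scored as loss of reporter luminescence in HFFs infected with HCMV-luciferase (MOI 1 PFU/cell) for 72 h; compounds tested at 2 doses, normalized to buffer and Salinomycin controls.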
Sm TGR block – qHTS Assay for the Inhibitors of Schistosoma Mansoni Peroxiredoxins | Potency, µM (titrated, usually from 114 µM), for inactives: at the top dose activity change, negative = inhibition, actives largely listed as inhibitors | purified TGR, DTNB reduction, TNB absorbance 405 nm | hit rate 3% among 360,000 | Schistosoma mansoni thioredoxin glutathione reductase (TGR), Q962Y6; also: potency is read from the fitted curve at half-maximal effect; % is scaled to controls: 0 for no effect and ±100 for the full control effect; nearly all actives have a fitted effect of over 60% in size
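First, TGR (20 nM dispensed) and NADPH were mixed with compound. Second, a 15 min room-temperature incubation followed. Third, further NADPH and then DTNB were added to start the reaction. Finally, TNB absorbance was monitored kinetically.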
HCV inh – qHTS Assay for Inhibitors of Hepatitis C Virus (HCV) | Huh7.5.1 HCVcc-Cre infection, luciferase reporter, 44 h | AID 651820, 2012 | hit rate 3.4% among 340,000 | Potency, µM (series often up to 41.8 µM), inactives show at the highest dose activity change, negative = inhibition, most hits filed as inhibitors; also: potency is read from the fitted curve at half-maximal effect; % is scaled to controls: 0 for no effect and ±100 for the full control effect
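HCVcc-Cre virus at an moi near 0.5 was added right after compound to cells cultured 4 h from seeding (1,000 cells/well). Luciferase activity was determined 44 h later, 15 min after substrate addition at RT.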
Active calls of the source: *. The list is not random: actives were taken first. Their share in the collection is about 15%. Unless noted, calls follow the shape of the dose curve; as a rule, active = well fitted curve in the direction sought with a large enough effect; inconclusive = small, poorly fitted or top-dose-only effect, or another doubt; inactive = no such curve, though single readings can be large; an effect the other way counts as inactive or inconclusive.

Screening CC1(c2nnc(Cc3ccccc3)o2)CC(c2cccc([N+](=O)[O-])c2)=NO1 (centres undefined) returned Pf growth 48h 1%, Pf growth 96h 22%, SARS PLP yeast 2%, HCMV inh -4, Sm TGR block 45µM* and HCV inh -1%.
`Cc1cccc(NC(=O)CNC(=O)Cc2ccc(S(=O)(=O)N3CCOCC3)s2)c1C` gave Pf growth 48h inconclusive, Pf growth 96h -1%, SARS PLP yeast 0%, HCMV inh -104*, Sm TGR block -22% and HCV inh 5%.
`COc1ccc(NC(=S)Nc2cc(C)ccn2)c(OC)c1` gave Pf growth 48h 119%, Pf growth 96h 11%, SARS PLP yeast 19%, HCMV inh 21, Sm TGR block -20% and HCV inh inconclusive.
Screening Cc1ccc([N+](=O)[O-])c(OCCN2CCNCC2)c1 returned Pf growth 48h 15%, Pf growth 96h 2.3µM*, SARS PLP yeast -4%, HCMV inh -30, Sm TGR block -21% and HCV inh 7%.
`CCOC(=O)C1=C(COC(=O)/C=C/c2ccc(OC)cc2OC)NC(=O)NC1C` (centres undefined) gave Pf growth 48h inconclusive, Pf growth 96h -8%, SARS PLP yeast -4%, HCMV inh -25, Sm TGR block 4% and HCV inh inconclusive.
CC(C)(C)OC(=O)COc1ccc(/C=N/NC(=O)CN2CCCCC2)cc1 was read as Pf growth 48h 135%, Pf growth 96h 57%, SARS PLP yeast 2%, HCMV inh 105, Sm TGR block 3% and HCV inh 4%.
For O=C(NCC1CC1)c1ccc(-c2cn[nH]c2)c2ccoc12 the results were HCMV inh 24.
COc1ccc(NC(=O)Cn2nnnc2-c2ccccc2F)c(C)c1 was read as HCMV inh -19 and Sm TGR block 1%.
Screening O=C1CC(c2nc3ccccc3[nH]2)CN1c1cccc(C(F)(F)F)c1 (centres undefined) returned Pf growth 48h 2%, Pf growth 96h inconclusive, SARS PLP yeast 2%, HCMV inh -96*, Sm TGR block -7% and HCV inh -27%.
Screening Cn1cc(S(=O)(=O)N2CCOCC2)cc1C(=O)Nc1ccc(Cl)c(C(F)(F)F)c1 returned HCMV inh -16 and Sm TGR block inconclusive.
For CC(Sc1nc(N2CCOCC2)c2c(c1C#N)CC(C)(C)OC2)C(=O)Nc1ccccc1 (centres undefined) the results were Pf growth 48h 13µM*, SARS PLP yeast 16%, HCMV inh -33, Sm TGR block -15% and HCV inh inconclusive.
Screening O=C(NCC(c1cccnc1)N1CCc2ccccc2C1)C(=O)Nc1ccc(F)cc1F (centres undefined) returned HCMV inh 1 and Sm TGR block -9%.
For COc1cccc(N2CCN(C(=O)c3cccn4c(=O)c5c(C)c(C)sc5nc34)CC2)c1 the results were Pf growth 48h 3%, Pf growth 96h inconclusive, SARS PLP yeast -2%, HCMV inh -17, Sm TGR block -2% and HCV inh 10%.
For CC(C)C(C(=O)Nc1ccc2c(c1)OCCOCCOCCOCCO2)N1C(=O)c2ccccc2C1=O (centres undefined) the results were Pf growth 48h -10%, Pf growth 96h -13%, SARS PLP yeast -5%, HCMV inh 7, Sm TGR block 3% and HCV inh 9%.
O=C(N/C(=C/c1ccco1)C(=O)N1CCc2ccccc21)c1ccco1 was read as Pf growth 48h -15%, Pf growth 96h inconclusive, SARS PLP yeast -5%, HCMV inh 6, Sm TGR block 32µM* and HCV inh -15%.
